Experimental data from PubChem BioAssay (Tox21).
A number with no mark means an inactive call. Records with an inconclusive call do not appear. A call without a number means that no potency is given here. Calls of active or inactive are those of the source. Unless noted, the call rests on the fitted dose curve; in most records, active means well fitted curve in the direction sought with a large enough effect in the repeat runs; inconclusive means weak or mixed curves; inactive means no such curve, though single readings can be large; an effect the other way counts as inactive or inconclusive.

What was measured:
[1] = A CellTox Green Cytotoxicity Assay to monitor cytotoxicity in HepG2 cells - 0 hour (AID 1224882); further: nearly all actives have a fitted effect of over 35% in size
In short: (§1)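 First, HepG2 cells (600/well) mixed with reagent were plated; second, after 5 h at 37 C they received compounds via pintool; third, fluorescence was measured at 0 h through 40 h at 8 h intervals.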

[2] = A CellTox Green Cytotoxicity Assay to monitor cytotoxicity in HepG2 cells - 32 hour (AID 1224883); further: nearly all actives have a fitted effect of over 50% in size; further: potency means the concentration at half of the fitted maximal effect
In short: as §1

[3] = A CellTox Green Cytotoxicity Assay to monitor cytotoxicity in HEK293 cells - 8 hour (AID 1224884); further: nearly all actives have a fitted effect of over 35% in size
In short: (§2)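 Dead-cell fluorescence measured kinetically: asymmetric cyanine dye, HEK293, 600 cells/well, 5 h settle, 23 nL cpd/DMSO, 37 C, reads 0–40 h every 8 h.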

[4] = qHTS RealTime-Glo MT Cell Viability Assay in HepG2 cells - 16 hour (AID 1224885); further: nearly all actives have a fitted effect of over 50% in size
In short: (§3)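 Compound treatment began 5 h after plating HepG2 cells (600/well) with NanoLuc luciferase and prosubstrate. Plates stayed at 37 C for 40 h; luminescence was captured at six time points, 0 h through 40 h.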

[5] = qHTS RealTime-Glo MT Cell Viability Assay in HEK293 cells - 8 hour (AID 1224887); further: top concentration of the series differs between compounds; nearly all actives have a fitted effect of over 50% in size
In short: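 600 HEK293 cells per well, dispensed already mixed with RealTime-Glo MT reagents. Compound dosing came 5 h later. The same wells were read for luminescence at 0, 8, 16, 24, 32 and 40 h of exposure at 37 C.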

[6] = qHTS RealTime-Glo MT Cell Viability Assay in HepG2 cells - 0 hour (AID 1224889); further: nearly all actives have a fitted effect of over 50% in size
In short: as §3

[7] = A CellTox Green Cytotoxicity Assay to monitor cytotoxicity in HepG2 cells - 8 hour (AID 1224890); further: nearly all actives have a fitted effect of over 45% in size; further: potency means the concentration at half of the fitted maximal effect
In short: as §1

[8] = qHTS assay to identify small molecule antagonists of the estrogen receptor alpha (ER-alpha) signaling pathway using the BG1 cell line in the presence of 0.1 nM 17-beta-estradiol - cell viability counter screen (AID 1259241); further: nearly all actives have a fitted effect of over 40% in size; further: potency means the concentration at half of the fitted maximal effect
In short: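 VM7Luc4E2 cells (endogenous ER-alpha, 4×ERE-luciferase), hormone-starved 5 days in charcoal-stripped FBS, were treated with compounds plus 0.1 nM 17beta-estradiol for 22 hr at 37C; viability read in same wells as CellTiter-Fluor live-cell protease fluorescence.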

[9] = qHTS assay to identify small molecule antagonists of the androgen receptor (AR) signaling pathway using the MDA cell line in the presence of 0.5 nM R1881 - cell viability counter screen (AID 1259242); further: nearly all actives have a fitted effect of over 45% in size
In short: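 qHTS format. MDA-kb2 (MMTV-luc, AR/GR responsive) + cpd + 0.5 nM R1881 final, 16 hr 37C/0% CO2 → CellTiter-Fluor 30 min → fluorescence intensity.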

[10] = target: Androgen receptor (Homo sapiens) (UniProt P10275); test: qHTS assay to identify small molecule antagonists of the androgen receptor (AR) signaling pathway using the MDA cell line in the presence of 0.5 nM R1881 (AID 1259243); further: nearly all actives have a fitted effect of over 50% in size
In short: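 Antagonist mode quantitative HTS in MDA-kb2 MMTV-luciferase cells, agonist R1881 at 0.5 nM final, 16 hr exposure at 37C and 0% CO2, luminescent detection.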

[11] = qHTS assay to identify small molecule HDAC inhibitors (AID 1259364);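 further: wild-type HCT-116 cells with endogenous class I/II HDAC activity; top concentration of the series differs between compounds; nearly all actives have a fitted effect of over 45% in size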
In short: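 Quantitative high-throughput format: overnight-seeded HCT-116 cells got compounds for 2 hr at 37C; HDAC-Glo I/II reagent added, 30 min RT, luminescence measured.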

[12] = qHTS assay to identify small molecule HDAC inhibitors - cell viability counter screen (AID 1259365)
In short: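 Wild-type HCT-116 cells were seeded at 1,500 per well, incubated overnight at 37 C, then exposed to compounds in DMSO for 2hr. Viability was read by CellTiter-Glo luminescence after 30min at room temperature.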

[13] = qHTS assay to identify small molecule agonists of the sonic hedgehog signaling (Shh) pathway - cell viability counter screen (AID 1259366); further: nearly all actives have a fitted effect of over 50% in size
In short: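 NIH/3T3-derived 3T3 Gli1-Luc cells (stable Gli1-responsive firefly luciferase reporter) were seeded, rested 4 hr at 37 C/5% CO2, then exposed to compounds in DMSO for 24 hr; viability was read by CellTiter-Fluor fluorescence in the same wells.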

[14] = qHTS assay to identify small molecule antagonists of the sonic hedgehog signaling (Shh) pathway - cell viability counter screen (AID 1259367); further: nearly all actives have a fitted effect of over 55% in size; further: potency means the concentration at half of the fitted maximal effect
In short: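 Cytotoxicity was assessed in parallel with Shh reporter activity by measuring live-cell protease fluorescence (CellTiter-Fluor) in NIH/3T3 cells stably carrying Gli1-Luc, treated with compound under conditioned medium stimulation for 23 hr plus 1 hr reagent incubation.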

[15] = qHTS assay to identify small molecule antagonists of the sonic hedgehog signaling (Shh) pathway (AID 1259369; calls by dose curve; further: nearly all actives have a fitted effect of over 45% in size; further: potency means the concentration at half of the fitted maximal effect)
In short: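 Stable Gli1-Luc reporter NIH/3T3 clone; quantitative HTS in stimulated mode with conditioned medium. Luminescence measured after 24hr compound treatment at 37 C.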

[16] = A CellTox Green Cytotoxicity Assay to monitor cytotoxicity in HEK293 cells - 16 hour (AID 1224888); further: nearly all actives have a fitted effect of over 35% in size
In short: as §2

[17] = target: Estrogen receptor (Homo sapiens) (UniProt P03372); test: qHTS assay to identify small molecule antagonists of the estrogen receptor alpha (ER-alpha) signaling pathway using the BG1 cell line in the presence of 0.1 nM 17-beta-estradiol (AID 1259244); further: nearly all actives have a fitted effect of over 50% in size; further: potency means the concentration at half of the fitted maximal effect
In short: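 Reporter is a stably transfected luciferase under four estrogen responsive elements in VM7Luc4E2 cells expressing native full-length ER-alpha; inhibition of 0.1 nM (final) 17beta-estradiol-driven signal over 22 h is read by luminescence.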

[18] = qHTS assay to identify small molecule agonists of the sonic hedgehog signaling (Shh) pathway (AID 1259368; calls by dose curve; further: series mostly up to about 92 µM; nearly all actives have a fitted effect of over 15% in size)
In short: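 Quantitative high-throughput format using a Gli1-driven firefly luciferase reporter line derived from NIH/3T3 cells. After a 24 hr compound treatment at 37 C and 5% CO2, luminescence reported Gli1 response element activity.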

[19] = qHTS RealTime-Glo MT Cell Viability Assay in HEK293 cells - 24 hour (AID 1224886)
In short: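 Quantitative high-throughput screen of the Tox21 10K library in HEK293: cells and RealTime-Glo reagents plated together, compound added at 5 h, luminescence monitored through 40 h at 37 C.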

[20] = qHTS assay to identify small molecule phospholipidosis (PLD) inducers (AID 1259344; active means well fitted curve in the direction sought with a large enough effect; an effect the other way counts as inactive or inconclusive)
In short: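 Cells (HepG2, 900 per well) attach for 4 h, receive LipidTOX Red and compound together, incubate 24 h at 37 C, are fixed 30 min with paraformaldehyde/Hoechst, then imaged at one site per well.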

Estrogen receptor (Homo sapiens), sequence (P03372 whole entry, looked up): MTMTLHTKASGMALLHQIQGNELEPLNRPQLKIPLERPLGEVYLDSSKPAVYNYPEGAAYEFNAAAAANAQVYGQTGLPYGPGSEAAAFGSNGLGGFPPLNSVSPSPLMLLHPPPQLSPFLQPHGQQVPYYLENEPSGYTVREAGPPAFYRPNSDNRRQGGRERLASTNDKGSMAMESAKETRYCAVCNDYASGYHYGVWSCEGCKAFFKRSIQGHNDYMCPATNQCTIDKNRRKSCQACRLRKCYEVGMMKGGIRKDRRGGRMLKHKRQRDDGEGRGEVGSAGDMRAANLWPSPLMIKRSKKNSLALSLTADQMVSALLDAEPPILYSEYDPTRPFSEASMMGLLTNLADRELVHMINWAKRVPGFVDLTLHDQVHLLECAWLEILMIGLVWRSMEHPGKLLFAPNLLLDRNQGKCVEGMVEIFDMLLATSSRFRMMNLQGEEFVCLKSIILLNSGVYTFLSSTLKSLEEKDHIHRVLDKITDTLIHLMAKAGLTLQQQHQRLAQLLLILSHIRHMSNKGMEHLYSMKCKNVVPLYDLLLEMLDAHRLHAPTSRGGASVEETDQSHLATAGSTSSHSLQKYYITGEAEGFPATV
Androgen receptor (Homo sapiens), sequence (P10275 whole entry, looked up): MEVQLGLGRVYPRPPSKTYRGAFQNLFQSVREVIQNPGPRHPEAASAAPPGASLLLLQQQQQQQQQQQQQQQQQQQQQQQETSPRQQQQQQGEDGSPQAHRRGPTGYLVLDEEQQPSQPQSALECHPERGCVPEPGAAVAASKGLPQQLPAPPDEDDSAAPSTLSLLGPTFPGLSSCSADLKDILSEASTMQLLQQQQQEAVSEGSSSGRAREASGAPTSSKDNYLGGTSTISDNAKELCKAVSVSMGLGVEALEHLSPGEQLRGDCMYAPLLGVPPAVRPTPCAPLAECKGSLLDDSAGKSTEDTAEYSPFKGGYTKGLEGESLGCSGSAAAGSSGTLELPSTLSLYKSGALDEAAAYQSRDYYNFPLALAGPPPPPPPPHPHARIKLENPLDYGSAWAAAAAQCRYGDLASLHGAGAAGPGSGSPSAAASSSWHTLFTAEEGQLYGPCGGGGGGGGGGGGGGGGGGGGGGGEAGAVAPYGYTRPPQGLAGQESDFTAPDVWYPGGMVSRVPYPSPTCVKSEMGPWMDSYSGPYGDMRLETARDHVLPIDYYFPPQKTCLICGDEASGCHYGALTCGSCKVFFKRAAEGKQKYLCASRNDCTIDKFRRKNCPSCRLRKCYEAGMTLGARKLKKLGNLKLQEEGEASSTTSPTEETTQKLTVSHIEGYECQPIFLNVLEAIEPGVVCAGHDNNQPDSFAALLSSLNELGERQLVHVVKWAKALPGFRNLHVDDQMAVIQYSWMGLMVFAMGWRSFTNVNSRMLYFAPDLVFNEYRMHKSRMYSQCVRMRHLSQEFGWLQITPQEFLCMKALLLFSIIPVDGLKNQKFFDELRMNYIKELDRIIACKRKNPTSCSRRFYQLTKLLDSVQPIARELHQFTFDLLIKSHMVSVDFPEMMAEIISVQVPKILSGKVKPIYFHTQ

SMILES | Potency [1] | Potency [2] | Potency [3] | outcome [4] | Potency [5] | Potency [6] | Potency [7] | Potency [8] | outcome [9] | Potency [10] | Potency [11] | outcome [12] | Potency [13] | Potency [14] | Potency [15] | Potency [16] | Potency [17] | Potency [18] | Potency [19] | outcome [20]
COC(=O)/C=C(/C)N | inactive | inactive | inactive | inactive | inactive | inactive | inactive | inactive | inactive | inactive | inactive | inactive | inactive | inactive | inactive |  |  |  |  | 
Cc1nc(N)nc(N)c1-c1ccc(Cl)c(Cl)c1 | inactive | inactive | inactive | inactive |  | inactive | inactive | inactive | inactive |  | inactive | inactive | inactive | inactive |  | inactive | 13.3 µM (active) | inactive |  | 
O=S(=O)(O)C(F)(F)F | inactive | inactive | inactive |  |  | inactive | inactive | inactive | inactive |  | inactive | inactive | inactive | inactive |  | inactive | inactive |  |  | 
CC1=C(O)C(=O)OC1C (stereo not given) | inactive | inactive |  | inactive | inactive | inactive | inactive | inactive | inactive |  | inactive | inactive | inactive | inactive | inactive | inactive |  | inactive | inactive | 
CN1CCC[C@@H]1Cc1c[nH]c2ccc(CCS(=O)(=O)c3ccccc3)cc12 | inactive | inactive |  | inactive | inactive | inactive | inactive | inactive | inactive |  | inactive | inactive | inactive | inactive | 13.3 µM (active) | inactive |  | inactive | inactive | 
CN(CC1(C)CCCO1)S(=O)(=O)c1ccc(Cl)c(S(N)(=O)=O)c1 (stereo not given) | inactive | inactive |  | inactive |  | inactive | inactive | inactive | inactive |  | inactive | inactive | inactive | inactive | inactive | inactive |  | inactive | inactive | 
CC(C)NCC(O)COc1ccc(CCOCC2CC2)cc1 (stereo not given) | inactive | inactive |  | inactive | inactive | inactive | inactive | inactive | inactive |  | inactive | inactive | inactive | inactive | inactive | inactive |  | inactive |  | inactive
CCOc1ccc(NS(=O)(=O)c2ccc(N)cc2)nn1 | inactive | inactive | inactive |  |  | inactive | inactive | inactive | inactive |  | inactive | inactive | inactive | inactive | inactive | inactive |  | inactive |  | inactive
Cc1cc2c(s1)Nc1ccccc1N=C2N1CCN(C)CC1 | inactive | inactive |  | inactive | inactive | inactive | inactive | 13.3 µM (active) | inactive |  | inactive | inactive |  | 5.31 µM (active) | inactive |  | inactive | inactive |  | inactive
CCCCCCC | inactive | inactive |  | inactive | inactive | inactive | inactive | inactive | inactive |  | inactive | inactive | inactive | inactive | inactive |  |  | inactive | inactive | 
C=CC(C)(O)CC/C=C(\C)CCC=C(C)C (stereo not given) | inactive | 21.9 µM (active) |  | inactive | inactive | inactive | 19.5 µM (active) | inactive | inactive |  | inactive | inactive | inactive | inactive | inactive |  |  | inactive | inactive | inactive
CCNCCO | inactive | inactive |  | inactive | inactive | inactive | inactive | inactive | inactive |  | inactive | inactive | inactive | inactive | inactive | inactive |  | inactive | inactive | 
C/C(=N\O)[C@@H](C)NCC(C)(C)CN[C@H](C)/C(C)=N/O | inactive | inactive |  | inactive | inactive | inactive | inactive | inactive | inactive |  | inactive | inactive | inactive | inactive | inactive | inactive |  | inactive | inactive | 
O=C1CCCCCCCCCCC(=O)OCCO1 | inactive | 24.5 µM (active) |  | inactive |  | inactive | inactive | inactive | inactive |  | inactive | inactive | inactive | inactive |  | inactive | inactive | inactive | inactive | 
O=C(O)c1cccc(Cl)c1Cl | inactive | inactive |  | inactive |  | inactive | inactive | inactive | inactive |  | inactive | inactive | inactive | inactive | inactive | inactive | inactive |  |  | 
CC1(C)S[C@@H]2[C@H](NC(=O)C(C(=O)O)c3ccccc3)C(=O)N2[C@H]1C(=O)O (stereo not given in full) | inactive | inactive |  | inactive | inactive | inactive | inactive | inactive | inactive |  | inactive | inactive | inactive | inactive | inactive | inactive |  |  | inactive | inactive
O=C(O[C@@H](C(=O)O)[C@@H](OC(=O)c1ccccc1)C(=O)O)c1ccccc1 | inactive | inactive |  | inactive | inactive | inactive | inactive | inactive | inactive |  | inactive | inactive | inactive | inactive | inactive | inactive |  | inactive | inactive | 
